# Screens from PubChem.
# Sm TGR block – qHTS Assay for the Inhibitors of Schistosoma Mansoni Peroxiredoxins; Schistosoma mansoni thioredoxin glutathione reductase (TGR), Q962Y6; purified TGR, DTNB reduction, TNB absorbance 405 nm; Potency, µM (top dose mostly 114 µM), for the others: at the highest dose activity change, negative = inhibition, actives largely listed as inhibitors; 360,000 compounds, 3% hits; AID 485364, 2010; further: potency means the concentration at half of the fitted maximal effect; nearly all actives have a fitted effect of over 60% in size
#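 First, TGR (20 nM dispensed) and NADPH were mixed with compound. Second, a 15 min room-temperature incubation followed. Third, further NADPH and then DTNB were added to start the reaction. Finally, TNB absorbance was monitored kinetically.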
# HCV inh – qHTS Assay for Inhibitors of Hepatitis C Virus (HCV). Potency, µM (series often up to 41.8 µM), inactives show at the highest dose activity change, negative = inhibition, actives largely listed as inhibitors. AID 651820, 2012. Huh7.5.1 HCVcc-Cre infection, luciferase reporter, 44 h. 340,000 compounds, 3.4% hits; further: potency means the concentration at half of the fitted maximal effect
#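 Cells seeded at 1,000/well and cultured 4 h, then compounds added followed by HCVcc-Cre virus (~0.5 moi). After 44 h further culture, luciferase substrate was added, plates held 15 min at room temperature, and luminescence read for 15 sec.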
# FMDV inh – High Throughput Screening for Foot and Mouth Disease Virus Antivirals; FMDV antiviral cell-based qHTS; Potency, µM (highest dose often 57.9 µM), inactives show at the highest dose activity change, negative = inhibition, actives largely listed as inhibitors; 410,000 compounds, 1.2% hits; AID 1159524, 2015; calls by dose curve; tested in HEK293T cells; further: read-out not given here; potency means the concentration at half of the fitted maximal effect; nearly all actives have a fitted effect of over 45% in size
# HCMV antiviral – qHTS Assay for inhibitors of the human cytomegalovirus (HCMV); HFF cells, HCMV-luciferase reporter, 72 h; active compounds read low; activity change, negative = inhibition, % at 57.5 µM; 410,000 compounds, 4.5% hits; AID 1259415, 2018; in the data active means activity change below about -60%; inconclusive means no clear call, values can overlap the other calls; inactive means above about -39%
#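 Inhibition of viral replication was scored as loss of reporter luminescence in HFFs infected with HCMV-luciferase (MOI 1 PFU/cell) for 72 h; compounds tested at 2 doses, normalized to buffer and Salinomycin controls.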
# VACV Venus inh – qHTS for Stage-Specific Inhibitors of Vaccinia Orthopoxvirus: Venus Reporter Primary qHTS; Vaccinia virus Venus reporter expression, fluorescence; Potency, µM (highest dose often 36.5 µM), inactives show at the highest dose activity change, negative = inhibition, actives largely listed as inhibitors; 330,000 compounds, 0.46% hits; AID 720580, 2013; calls by dose curve; tested in A549 cells; further: potency means the concentration at half of the fitted maximal effect; nearly all actives have a fitted effect of over 30% in size
# VACV mCherry inh – qHTS for Stage-Specific Inhibitors of Vaccinia Orthopoxvirus: mCherry Reporter Primary qHTS | Vaccinia virus mCherry reporter infection, fluorescence | Potency, µM (series often up to 36.5 µM), inactives show at the highest dose activity change, negative = inhibition, most hits filed as inhibitors | 310,000 compounds, 0.63% hits | AID 720579, 2013; calls by dose curve; tested in A549 cells; further: potency means the concentration at half of the fitted maximal effect; nearly all actives have a fitted effect of over 35% in size
# * hit, by the source's call; i = inactive; ? = inconclusive; . = no result given; [ ] = dose if it differs, or a comment. Most compounds without a hit are left out; they make up all but 9.3% or so of the library. Unless noted, the call rests on the fitted dose curve; in most records, active means well fitted curve in the direction sought with a large enough effect; inconclusive means small, poorly fitted or top-dose-only effect, or another doubt; inactive means no such curve, though single readings can be large; an effect the other way counts as inactive or inconclusive. On the % scale 0 is the no-effect control and ±100 the full control effect.
SMILES,Sm TGR block,HCV inh,FMDV inh,HCMV antiviral,VACV Venus inh,VACV mCherry inh
O=C(NNS(=O)(=O)c1ccccc1)c1ccc([N+](=O)[O-])cc1,0%,-8%,3%,31,.,.
O=C(CSc1nc2c(oc3ccccc32)c(=O)n1-c1ccccc1F)Nc1ccccc1,4%,.,-13%,9,-9%,-10%
Cc1nc2ccccn2c1P(=S)(c1ccccc1)c1ccccc1,.,.,-22%,-12,.,.
CN(C)CCN(Cc1ccco1)c1ccccn1,.,2%,30%,-2,8%,i
O=C(Nc1ccc(SC(F)F)cc1)c1ccc2c(=O)n3c(nc2c1)CCC3,0%,4µM*,?,-70*,.,.
O=C(NC(c1ccccc1)c1cnccn1)C1CCN(Cc2ccc(Cl)c(Cl)c2)CC1 (configuration not stated),.,.,-26%,-27,-13%,11%
O=C(CCS(=O)(=O)c1ccccc1)Nc1nnc(-c2ccco2)o1,?,14%,0%,44,?,11µM*
N#Cc1ccc(Nc2nc(NCc3ccccc3)nc3ccsc23)cc1,.,.,-19%,2,-19%,-5%
CNc1nc(C(=O)O)nc(N2CCOCC2)n1,11%,25%,2%,-105*,-2%,-9%
CC(C#N)(NC(=O)COC(=O)c1ccccc1NCCO)C1CC1 (configuration not stated),0%,10%[8.37 µM],-2%,-24,-14%,-12%
O=C(NC(N1CCCCCC1)C(Cl)(Cl)Cl)c1ccccc1Cl (configuration not stated),?,18%,-8%,1,-4%,-7%
CCOC(=O)c1cccc(Nc2ncnc3ccccc23)c1,5%,?,40µM*,3,?,.
COCCCn1c(SCC(=O)NCc2ccco2)nc2sc3c(c2c1=O)CCC3,40µM*,-24%,4%,-33,.,.
COc1ccc(-c2noc(C(=O)NCc3ccccc3Cl)n2)cc1OC,10%,-21%,65%,-38,.,.
C=C[C@]1(C)C=C2CC[C@H]3[C@@](C)(CCC[C@@]3(C)C(=O)O)[C@@H]2CC1,.,32%,-14%,.,-18%,i
Cc1ccc(N2CC(C(=O)Nc3nccs3)CC2=O)cc1Cl (configuration not stated),2%,?,11%,-91*,.,.
CCCN1Cc2cccc(C(=O)Nc3cc(C)cc(C)c3)c2C1=O,2%,.,-14%,2,-7%,-14%
O=C(CN1CCN(c2ccc([N+](=O)[O-])cc2)CC1)c1ccccc1,11µM*,-12%,-8%,47,-10%,-4%
Cc1ccc(-n2c(C)cc(/C=C3/C(=O)NC(=O)N(C)C3=O)c2C)cc1,-34%,-11%,13%,-5,-12%,-12%
CCOc1ccc(S(=O)(=O)n2cc(-c3ccc(F)cc3)c(N)n2)cc1,-4%,?,-5%,-20,.,.
Cc1cc(Cl)ccc1OCC(=O)NCC(c1cccs1)N1CCOCC1 (configuration not stated),0%,10µM*,32µM*,-72*,-25%,-13%
COc1ccc(OC)c(N2C(=O)/C(=C/c3ccco3)C(=O)NC2=S)c1,32µM*,-26%,-28%,.,9%,2%
CNC(=S)N(Cc1cccs1)Cc1cc2cc(OC)ccc2[nH]c1=O,-1%,-5%,?,3,1%,-15%
O=C(CN1CCN(Cc2ccccc2)CC1)N/N=C/c1ccco1,-25%,-9%,-19%,68,.,.
Cc1nc2ccccn2c1C(=O)NCc1ccc2c(c1)OCO2,-35%,?,.,-61*,-19%,-3%
SMILES,Sm TGR block,HCV inh,FMDV inh,HCMV antiviral,VACV Venus inh,VACV mCherry inh
CC(=O)N1CCN(S(=O)(=O)c2cccc(C(=O)Nc3nc4ccccc4[nH]3)c2)CC1,32%,13%,0%,4,-13%,.
Cc1ccccc1NC(=O)COC(=O)C1CC2CCCC(C1)C2=O (configuration not stated),-7%,2%,-15%,-5,-9%,-4%
COC(=O)C1=C(c2ccc(F)cc2OCc2ccccc2)C[C@@H]2CC[C@H]1N2C(=O)NCCCc1ccccc1,6%,10µM*,-30%,-26,?,-6%
COC(=O)c1ccccc1NC(=S)N(Cc1ccc2c(c1)OCO2)Cc1cc2ccc(C)cc2[nH]c1=O,1%,?,-14%,?,-24%,-22%
Cc1ccc2nc(-c3ccncc3)cc(-c3ccccc3)c2c1,-14%,11µM*,0%,6,.,.
CC(=O)Nc1ccc(S(=O)(=O)N2CCCc3ccccc32)cc1,-27%,13µM*,-12%,-8,-28%,?
O=C(c1ccc(-n2cccc2)cc1)N1CCN(Cc2ccccc2)CC1,-10%,?,-14%,-26,.,.
CC(=O)N1CCOc2ccc(S(=O)(=O)N3CCC(C(=O)Nc4cc(C)ccc4C)CC3)cc21,-2%,-12%,-17%,-64*,-3%,-15%
O=C(NC(N1CCOCC1)C(Cl)(Cl)Cl)c1ccccc1Cl (configuration not stated),20µM*,17%,20%,1,-7%,i
COc1ccc(Nc2nc(N3CCCC3)nc(N3CCCC3)n2)c(OC)c1,-23%,10µM*,-16%,-92*,.,.
Cc1noc(C)c1S(=O)(=O)N(C)C[C@H]1OCc2cn(nn2)CCCC(=O)N([C@@H](C)CO)C[C@@H]1C,.,.,-14%,13,-17%,-7%
NC(=O)CCN1CCN(CCOC2Cc3cc(Cl)ccc3Sc3ccccc32)CC1 (configuration not stated),-1%,11µM*,-18%,?,?,-10%
C=CC[N+]1(C)CC[C@]23c4c5ccc(O)c4O[C@H]2C(=O)CC[C@@]3(O)[C@H]1C5 (some centres not stated),50µM*,16%,-7%,35,-12%,-14%
CCN(CC)CCOC(=O)c1c(C)oc2ccc(OC)cc12,0%,-16%,.,-66*,9%,5%
CC(NC(=O)C(=O)NN=C1CCCCCC1)c1ccccc1 (configuration not stated),-16%,-2%,32%,-11,-2%,-13%
O=C(CSc1ccccc1)N1CCc2c([nH]c3ccccc23)C1c1ccc(F)cc1 (configuration not stated),0%,.,4%,-31,-23%,i
N#CC1(NC(=O)CSc2nc3ccccc3s2)CCCCC1,-1%,?,17%,-11,-18%,-21%
O=C1CC(c2ccccc2)CC(O)=C1C=NCCN1CCNCC1 (configuration not stated),-23%[11.4 µM],15%,0%,32,-24%,.
